PubChem BioAssay (EPA / NIEHS)
Active and inactive are the calls of the source. Rule for the calls: active = hit-call score of the fitted dose curve at least 0.9, where 1 is the maximum; inactive = score below 0.9.

Columns and labels:
Settings in all cases: mRNA level, 48 h; actives raise or lower the signal
[1] = read-out: Cytochrome P450 3A4 (Homo sapiens) (UniProt P08684); assay: LTEA_HepaRG_CYP3A4: Life Technologies and Expression Analysis (LTEA) Assay for CYP3A4 using HepaRG (AID 2283487)
Procedure, shortened: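 In a human hepatic line (HepaRG), duplicate wells were treated 48 h with up to 100 uM chemical in half-log dilutions. Endpoint: CYP3A4 mRNA induction or loss relative to 0.5% DMSO vehicle, by qRT-PCR.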

[2] = read-out: DNA damage-inducible transcript 3 (DDIT3), DDIT3 (gene 1649); assay: LTEA_HepaRG_DDIT3: Life Technologies and Expression Analysis (LTEA) Assay for DNA damage-inducible transcript 3 (DDIT3) using HepaRG (AID 2283488)
Procedure, shortened: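 qRT-PCR readout (Fluidigm TaqMan), housekeeping-normalized to ACTB, GAPDH, POLR2A. HepaRG cells, 48 h exposure, 8-point half-log series from 100 uM in 0.5% DMSO, duplicates. Gain or loss of signal fitted against DMSO baseline.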

[3] = read-out: Pro-epidermal growth factor (Homo sapiens) (UniProt P01133); assay: LTEA_HepaRG_EGF: Life Technologies and Expression Analysis (LTEA) Assay for Epidermal growth factor (EGF) using HepaRG (AID 2283489)
Procedure, shortened: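 EGF expression changes in human HepaRG cells are scored by bidirectional fitting relative to 0.5% DMSO controls. Chemicals are tested at eight half-log concentrations up to 100 uM for 48 h in serum-free induction medium.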

[4] = read-out: Early growth response protein 1 (EGR1) transcription factor, EGR1 (gene 1958); assay: LTEA_HepaRG_EGR1: Life Technologies and Expression Analysis (LTEA) Assay for Early growth response protein 1 (EGR1) transcription factor using HepaRG (AID 2283490)
Procedure, shortened: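 EGR1 expression change in human HepaRG after 48 h chemical exposure, assessed by housekeeping-normalized qRT-PCR; concentration-response up to 100 uM, fitted in both directions against DMSO controls.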

[5] = read-out: Ezrin (EZR), EZR (gene 7430); assay: LTEA_HepaRG_EZR: Life Technologies and Expression Analysis (LTEA) Assay for Ezrin (EZR) using HepaRG (AID 2283491)
Procedure, shortened: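 Gain or loss of EZR mRNA is scored relative to 0.5% DMSO in human HepaRG cultures treated 48 h with test chemicals in duplicate, eight half-log concentrations from 100 uM.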

[6] = read-out: Cytochrome P450 3A7 (Homo sapiens) (UniProt P24462); assay: LTEA_HepaRG_CYP3A7: Life Technologies and Expression Analysis (LTEA) Assay for CYP3A7 using HepaRG (AID 2283492)
Procedure, shortened: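 Cells were thawed, plated, cultured 48 h, then treated for a further 48 h with chemicals (eight-point half-log series from 100 uM, 0.5% DMSO). RNA was isolated and CYP3A7 expression quantified by qRT-PCR normalised to ACTB, GAPDH and POLR2A.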

CYP3A5 (gene 1577) = assay: LTEA_HepaRG_CYP3A5: Life Technologies and Expression Analysis (LTEA) Assay for CYP3A5 using HepaRG (AID 2283493)
Procedure, shortened: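 qRT-PCR read-out: CYP3A5 transcript in HepaRG lysates, housekeeping-normalized (ACTB/GAPDH/POLR2A), fitted bidirectionally against 0.5% DMSO baseline. Exposure 48 h, eight half-log concentrations up to 100 uM, duplicates.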

[7] = read-out: Fatty Acid-Binding Protein 1 (FABP1), FABP1 (gene 2168); assay: LTEA_HepaRG_FABP1: Life Technologies and Expression Analysis (LTEA) Assay for Fatty Acid-Binding Protein 1 (FABP1) using HepaRG (AID 2283494)
Procedure, shortened: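 Values reflect bidirectional concentration-response fitting of FABP1 mRNA change against 0.5% DMSO controls. Human HepaRG cultures received eight half-log doses (top 100 uM) for 48 h; expression quantified by TaqMan qRT-PCR with housekeeping-gene normalization.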

[8] = read-out: Cytochrome P450 4A22 (Homo sapiens) (UniProt Q5TCH4); assay: LTEA_HepaRG_CYP4A22: Life Technologies and Expression Analysis (LTEA) Assay for Cytochrome P450 4A22 (CYP4A22) using HepaRG (AID 2283495)
Procedure, shortened: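 Cryopreserved HepaRG cells, plated and cultured 48 h, then switched to serum-free induction medium and treated 48 h (duplicates, up to 100 uM, half-log steps, 0.5% DMSO). Expression change of CYP4A22 was fitted bidirectionally against vehicle.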

[9] = read-out: Cytochrome P450 7A1 (Homo sapiens) (UniProt P22680); assay: LTEA_HepaRG_CYP7A1: Life Technologies and Expression Analysis (LTEA) Assay for Cytochrome P450 7A1 (CYP7A1) using HepaRG (AID 2283496)
Procedure, shortened: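 Using 0.5% DMSO as vehicle and baseline, chemicals were tested in duplicate over an 8-point range from 100 uM on HepaRG cells for 48 h; qRT-PCR signals were normalised to ACTB, GAPDH and POLR2A.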

[10] = read-out: Glutathione S-Transferase (GSTA2), GSTA2 (gene 2939); assay: LTEA_HepaRG_GSTA2: Life Technologies and Expression Analysis (LTEA) Assay for Glutathione S-Transferase (GSTA2) using HepaRG (AID 2283497)
Procedure, shortened: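 Oxidative-stress marker GSTA2 is quantified by TaqMan qRT-PCR in HepaRG cultures treated 48 h across an eight-point range to 100 uM. Expression is normalized to endogenous controls and compared with 0.5% DMSO vehicle.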

[11] = read-out: Glutamate-cysteine ligase catalytic (GCLC), GCLC (gene 2729); assay: LTEA_HepaRG_GCLC: Life Technologies and Expression Analysis (LTEA) Assay for Glutamate-cysteine ligase catalytic (GCLC) using HepaRG (AID 2283498)
Procedure, shortened: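 Oxidative-stress marker GCLC is measured as mRNA change in human HepaRG liver cells after 48 h chemical treatment in 0.5% DMSO, eight concentrations from 100 uM. Activity is fitted bidirectionally against vehicle.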

[12] = read-out: growth arrest and DNA damage 45 (GADD45G), GADD45G (gene 10912); assay: LTEA_HepaRG_GADD45G: Life Technologies and Expression Analysis (LTEA) Assay for growth arrest and DNA damage 45 (GADD45G) using HepaRG (AID 2283499)
Procedure, shortened: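 Human hepatic HepaRG line treated 48 h with chemicals (eight concentrations, half-log steps from 100 uM); transcript induction or repression of GADD45G scored by qRT-PCR versus DMSO vehicle.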

[13] = read-out: Glutamate-cysteine ligase regulatory (GCLM), GCLM (gene 2730); assay: LTEA_HepaRG_GCLM: Life Technologies and Expression Analysis (LTEA) Assay for Glutamate-cysteine ligase regulatory (GCLM) using HepaRG (AID 2283500)
Procedure, shortened: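 HepaRG, 48 h dosing, 100 uM top, half-log x8, 0.5% DMSO vehicle. Readout: GCLM mRNA by TaqMan qRT-PCR, housekeeping-normalized (ACTB/GAPDH/POLR2A). Curves fit bidirectionally vs DMSO baseline.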

[14] = read-out: Glutathione S-transferase M3 (GSTM3), GSTM3 (gene 2947); assay: LTEA_HepaRG_GSTM3: Life Technologies and Expression Analysis (LTEA) Assay for Glutathione S-transferase M3 (GSTM3) using HepaRG (AID 2283501)
Procedure, shortened: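 Changes in GSTM3 expression, an oxidative-stress marker, were scored by bidirectional curve fitting against 0.5% DMSO vehicle. Human HepaRG cultures received chemicals for 48 h in duplicate, highest concentration 100 uM with half-log dilutions.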

[15] = read-out: Heat shock 70 kDa protein 1 (HSPA1A), gene 3303; assay: LTEA_HepaRG_HSPA1A: Life Technologies and Expression Analysis (LTEA) Assay for Heat shock 70 kDa protein 1 (HSPA1A) using HepaRG (AID 2283502)
Procedure, shortened: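 HepaRG, 48 h exposure, 8-pt half-log CRC from 100 uM in 0.5% DMSO, duplicates. Readout: TaqMan qRT-PCR of HSPA1A mRNA, housekeeping-normalized (ACTB/GAPDH/POLR2A). Bidirectional fit vs 0.5% DMSO baseline.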

[16] = read-out: Hypoxia-inducible factor 1-alpha (Homo sapiens) (UniProt Q16665); assay: LTEA_HepaRG_HIF1A: Life Technologies and Expression Analysis (LTEA) Assay for Hypoxia-inducible factor 1 (HIF1A) Trancription factor using HepaRG (AID 2283503)
Procedure, shortened: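 Gain- or loss-of-signal HIF1A mRNA changes are fitted against a DMSO baseline. HepaRG cultures receive eight concentrations, highest 100 uM, for 48 h in serum-free induction medium with 0.5% DMSO.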

[17] = read-out: 3-Hydroxy-3-Methylglutaryl-CoA Synthase 2 (HMGCS2), HMGCS2 (gene 3158); assay: LTEA_HepaRG_HMGCS2: Life Technologies and Expression Analysis (LTEA) Assay for 3-Hydroxy-3-Methylglutaryl-CoA Synthase 2 (HMGCS2) using HepaRG (AID 2283504)
Procedure, shortened: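 Expression of HMGCS2 in human HepaRG liver cells is measured by qRT-PCR 48 h after dosing (highest 100 uM, half-log series, 0.5% DMSO). Values come from bidirectional concentration-response fitting with DMSO as baseline.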

HGF (gene 3082) = assay: LTEA_HepaRG_HGF: Life Technologies and Expression Analysis (LTEA) Assay for Hepatocyte Growth Facto (HGF) using HepaRG (AID 2283505)
Procedure, shortened: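 Gain or loss of HGF mRNA in human HepaRG liver cells after 48 h chemical exposure; eight concentrations up to 100 uM with 0.5% DMSO vehicle, quantified by TaqMan qRT-PCR.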

[18] = read-out: Insulin Like Growth Factor 1 (IGF1), IGF1 (gene 3479); assay: LTEA_HepaRG_IGF1: Life Technologies and Expression Analysis (LTEA) Assay for Insulin Like Growth Factor 1 (IGF1) using HepaRG (AID 2283506)
Procedure, shortened: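 qRT-PCR readout of IGF1 mRNA, normalized to three housekeeping genes, after 48 h chemical exposure of HepaRG cells. Concentrations: 8-point half-log series, top 100 uM, 0.5% DMSO vehicle. Gain or loss fitted against DMSO baseline.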

Measured: AC50

Chain of Cytochrome P450 3A4 (Homo sapiens) (P08684 whole entry, looked up): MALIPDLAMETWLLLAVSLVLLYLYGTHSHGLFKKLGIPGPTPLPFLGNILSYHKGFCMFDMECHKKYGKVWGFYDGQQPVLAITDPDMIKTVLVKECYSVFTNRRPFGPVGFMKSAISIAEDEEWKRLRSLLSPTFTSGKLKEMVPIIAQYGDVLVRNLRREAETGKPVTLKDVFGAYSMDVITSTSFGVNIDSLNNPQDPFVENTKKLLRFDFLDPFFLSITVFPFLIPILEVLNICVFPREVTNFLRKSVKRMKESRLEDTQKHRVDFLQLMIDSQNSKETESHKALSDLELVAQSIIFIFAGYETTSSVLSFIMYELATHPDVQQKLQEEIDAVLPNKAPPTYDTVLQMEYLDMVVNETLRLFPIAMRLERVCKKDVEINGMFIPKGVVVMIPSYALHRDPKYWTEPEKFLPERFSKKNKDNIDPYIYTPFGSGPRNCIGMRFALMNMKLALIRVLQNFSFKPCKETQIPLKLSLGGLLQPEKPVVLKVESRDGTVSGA
Chain of Hypoxia-inducible factor 1-alpha (Homo sapiens) (Q16665 whole entry, looked up): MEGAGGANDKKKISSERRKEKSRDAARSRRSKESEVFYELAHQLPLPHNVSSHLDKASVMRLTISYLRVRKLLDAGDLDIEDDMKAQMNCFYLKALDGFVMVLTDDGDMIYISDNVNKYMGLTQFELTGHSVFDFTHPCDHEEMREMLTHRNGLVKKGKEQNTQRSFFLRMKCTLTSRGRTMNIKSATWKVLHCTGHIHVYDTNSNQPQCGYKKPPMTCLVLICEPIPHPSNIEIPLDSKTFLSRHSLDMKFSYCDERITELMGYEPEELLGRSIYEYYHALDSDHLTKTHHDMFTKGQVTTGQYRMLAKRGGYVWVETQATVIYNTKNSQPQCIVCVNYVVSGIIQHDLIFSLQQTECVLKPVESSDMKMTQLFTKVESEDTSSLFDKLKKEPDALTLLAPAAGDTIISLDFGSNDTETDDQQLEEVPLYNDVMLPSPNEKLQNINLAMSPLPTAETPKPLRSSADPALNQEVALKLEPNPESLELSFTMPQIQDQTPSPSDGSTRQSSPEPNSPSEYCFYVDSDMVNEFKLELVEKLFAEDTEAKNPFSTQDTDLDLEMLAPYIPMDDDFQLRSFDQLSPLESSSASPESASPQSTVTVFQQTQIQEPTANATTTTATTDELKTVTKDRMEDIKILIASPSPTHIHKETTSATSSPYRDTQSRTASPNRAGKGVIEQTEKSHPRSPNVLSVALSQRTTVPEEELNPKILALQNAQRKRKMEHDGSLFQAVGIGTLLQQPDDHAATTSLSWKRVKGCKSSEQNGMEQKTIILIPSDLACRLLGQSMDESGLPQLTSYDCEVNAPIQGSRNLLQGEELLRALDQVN
Chain of Cytochrome P450 3A7 (Homo sapiens) (P24462 whole entry, looked up): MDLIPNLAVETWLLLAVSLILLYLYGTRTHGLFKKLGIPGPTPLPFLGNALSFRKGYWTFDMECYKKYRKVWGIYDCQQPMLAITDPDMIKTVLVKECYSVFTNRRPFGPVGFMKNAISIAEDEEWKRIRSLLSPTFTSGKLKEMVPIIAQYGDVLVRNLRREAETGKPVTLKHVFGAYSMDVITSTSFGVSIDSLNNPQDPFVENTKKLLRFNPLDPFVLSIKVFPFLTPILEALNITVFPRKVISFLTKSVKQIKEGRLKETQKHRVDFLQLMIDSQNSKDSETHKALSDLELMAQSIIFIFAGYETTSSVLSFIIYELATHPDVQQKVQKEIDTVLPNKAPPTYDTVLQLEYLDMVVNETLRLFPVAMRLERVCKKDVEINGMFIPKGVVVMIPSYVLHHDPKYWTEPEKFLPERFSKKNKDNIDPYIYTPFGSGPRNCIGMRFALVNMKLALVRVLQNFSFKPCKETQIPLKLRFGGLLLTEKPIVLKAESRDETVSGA

CSC1=N[C@@](C)(c2ccccc2)C(=O)N1Nc1ccccc1
active: [1] 67.6 µM | [2] 28 µM | [4] 31.9 µM | [5] 13.1 µM | [6] 25.6 µM | [7] 53.8 µM | [8] 30.6 µM | [9] 38 µM | [10] 33.9 µM | [12] 13.5 µM | [13] 25 µM | [14] 76.6 µM | [16] 77.1 µM | [17] 35.3 µM | [18] 27.6 µM
inactive: [3] | CYP3A5 (gene 1577) | [11] | [15] | HGF (gene 3082)

CCCOCC(=Nc1ccc(Cl)cc1C(F)(F)F)n1ccnc1
active: [1] 73.5 µM | [2] 72.4 µM | CYP3A5 (gene 1577) 71 µM | [7] 14.6 µM | [8] 15.8 µM | [9] 30.6 µM | [10] 35 µM | [11] 91 µM | [15] 81.9 µM | [16] 87.3 µM | [17] 53.2 µM | [18] 12.1 µM
inactive: [3] | [4] | [5] | [12] | [13] | [14] | HGF (gene 3082)

Nc1nc(N)nc(NC2CC2)n1
inactive: [1] | [2] | [3] | [5] | [6] | CYP3A5 (gene 1577) | [7] | [8] | [9] | [10] | [11] | [12] | [13] | [14] | [15] | [16] | [17] | HGF (gene 3082) | [18]
